From PubChem BioAssay AID1159580 (chemical genetic matrix, 2015)
Screen size: about 5,500 compounds; about 2,000 (36%) were called active. Inconclusive results (about 18%) are left out. Some of the results follow. Unmarked numbers belong to inactive results. No stated cut-off is given here; in the data, active means normalized growth mostly below about 0.91 (no sharp cut-off); inconclusive means no clear call, values can overlap the other calls; inactive means mostly above about 0.92.

Experiment: chemical genetic growth profiling, strain panel (AID 1159580);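 further: tested at 20 µM; growth read once vehicle control cultures reached saturation at 30 °C; 1 = growth at the plate median or of vehicle wells; lower values mean less growth of the strain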
Details: growth OD

## CC1=CC2C(C(C)C)CCC(C)(O)C2CC1 (stereo not drawn)
S. cerevisiae deletion strains, locus YJL187C, strain SWE1 (second series), active compounds read low
  normalized growth: 1.01
S. cerevisiae deletion strains, locus YJL187C, strain SWE1, active compounds read low
  normalized growth: 1
S. cerevisiae deletion strains, locus YJR043C, strain POL32, active compounds read low
  normalized growth: 0.973
S. cerevisiae deletion strains, locus YJR066W, strain TOR1, active compounds read low
  normalized growth: 0.914
S. cerevisiae deletion strains, locus YKL009W, strain mrt4, active compounds read low
  normalized growth: 0.994
S. cerevisiae deletion strains, locus YKL068W, active compounds read low
  normalized growth: 0.972
S. cerevisiae deletion strains, locus YKL085W, strain MDH1 (second series), active compounds read low
  normalized growth: 0.979
S. cerevisiae deletion strains, locus YKL085W, strain MDH1, active compounds read low
  normalized growth: 0.979
S. cerevisiae deletion strains, locus YKL160W, strain elf1, active compounds read low
  normalized growth: 0.968
S. cerevisiae deletion strains, locus YKL190W, strain CNB1, active compounds read low
  normalized growth: 0.994
S. cerevisiae deletion strains, locus YKR001C, strain vps1, active compounds read low
  normalized growth: 0.989
S. cerevisiae deletion strains, locus YKR026C, strain gcn3, active compounds read low
  normalized growth: 0.993
S. cerevisiae deletion strains, locus YKR091W, strain srl3, active compounds read low
  normalized growth: 0.987
S. cerevisiae deletion strains, locus YLL001W, strain dnm1, active compounds read low
  normalized growth: 0.947
S. cerevisiae deletion strains, locus YLL026W, active compounds read low
  normalized growth: 0.988
S. cerevisiae deletion strains, locus YLL041C, strain sdh2, active compounds read low
  normalized growth: 0.995
S. cerevisiae deletion strains, locus YLR027C, strain aat2, active compounds read low
  normalized growth: 0.978
S. cerevisiae deletion strains, locus YLR039C, strain RIC1, active compounds read low
  normalized growth: 0.913
S. cerevisiae deletion strains, locus YLR058C, strain SHM2, active compounds read low
  normalized growth: 0.98
S. cerevisiae deletion strains, locus YLR102C, strain apc9, active compounds read low
  normalized growth: 0.989
S. cerevisiae deletion strains, locus YLR113W, strain HOG1, active compounds read low
  normalized growth: 0.887
S. cerevisiae deletion strains, locus YLR221C, strain rsa3, active compounds read low
  normalized growth: 0.986
S. cerevisiae deletion strains, locus YLR258W, strain gsy2, active compounds read low
  normalized growth: 0.971
S. cerevisiae deletion strains, locus YLR262C, strain YPT6 (second series), active compounds read low
  normalized growth: 0.81 (active)
S. cerevisiae deletion strains, locus YLR268W, strain sec22, active compounds read low
  normalized growth: 0.949
S. cerevisiae deletion strains, locus YLR320W, strain mms22, active compounds read low
  normalized growth: 0.966
S. cerevisiae deletion strains, locus YLR330W, strain CHS5, active compounds read low
  normalized growth: 0.982
S. cerevisiae deletion strains, locus YLR342W, strain FKS1, active compounds read low
  normalized growth: 0.983
S. cerevisiae deletion strains, locus YLR357W, strain rsc2, active compounds read low
  normalized growth: 1.08
S. cerevisiae deletion strains, locus YLR370C, strain arc18, active compounds read low
  normalized growth: 0.984
S. cerevisiae deletion strains, locus YLR371W, strain rom2, active compounds read low
  normalized growth: 1.01
S. cerevisiae deletion strains, locus YLR384C, strain iki3, active compounds read low
  normalized growth: 0.991
S. cerevisiae deletion strains, locus YLR418C, strain cdc73, active compounds read low
  normalized growth: 0.966
S. cerevisiae deletion strains, locus YML016C, strain PPZ1, active compounds read low
  normalized growth: 0.992
S. cerevisiae deletion strains, locus YML032C, strain rad52, active compounds read low
  normalized growth: 0.971
S. cerevisiae deletion strains, locus YML120C, strain ndi1, active compounds read low
  normalized growth: 0.966
S. cerevisiae deletion strains, locus YML124C, strain tub3, active compounds read low
  normalized growth: 0.985
S. cerevisiae deletion strains, locus YMR058W, strain fet3, active compounds read low
  normalized growth: 1.01
S. cerevisiae deletion strains, locus YMR078C, strain ctf18, active compounds read low
  normalized growth: 0.981
S. cerevisiae deletion strains, locus YMR125W, strain sto1, active compounds read low
  normalized growth: 1.02
S. cerevisiae deletion strains, locus YMR129W, active compounds read low
  normalized growth: 0.982
S. cerevisiae deletion strains, locus YMR205C, strain PFK2, active compounds read low
  normalized growth: 0.949
S. cerevisiae deletion strains, locus YMR223W, strain ubp8, active compounds read low
  normalized growth: 0.964
S. cerevisiae deletion strains, locus YMR231W, strain pep5, active compounds read low
  normalized growth: 0.994
S. cerevisiae deletion strains, locus YMR307W, strain GAS1, active compounds read low
  normalized growth: 0.993
S. cerevisiae deletion strains, locus YNL067W, strain RPL9B, active compounds read low
  normalized growth: 1.02
S. cerevisiae deletion strains, locus YNL071W, strain lat1, active compounds read low
  normalized growth: 0.876 (active)
S. cerevisiae deletion strains, locus YNL128W, strain TEP1, active compounds read low
  normalized growth: 0.962
S. cerevisiae deletion strains, locus YNL183C, strain NPR1, active compounds read low
  normalized growth: 0.911
S. cerevisiae deletion strains, locus YNL209W, strain ssb2, active compounds read low
  normalized growth: 0.984
S. cerevisiae deletion strains, locus YNL233W, strain BNI4, active compounds read low
  normalized growth: 1.01
S. cerevisiae deletion strains, locus YNL248C, strain rpa49, active compounds read low
  normalized growth: 1.03
S. cerevisiae deletion strains, locus YNL250W, strain rad50, active compounds read low
  normalized growth: 0.952
S. cerevisiae deletion strains, locus YNL271C, strain bni1, active compounds read low
  normalized growth: 0.986
S. cerevisiae deletion strains, locus YNL298W, strain CLA4, active compounds read low
  normalized growth: 0.983
S. cerevisiae deletion strains, locus YNL307C, strain MCK1, active compounds read low
  normalized growth: 0.986
S. cerevisiae deletion strains, locus YNL322C, strain KRE1 (second series), active compounds read low
  normalized growth: 0.975
S. cerevisiae deletion strains, locus YNL322C, strain KRE1, active compounds read low
  normalized growth: 0.984
S. cerevisiae deletion strains, locus YNR049C, strain mso1, active compounds read low
  normalized growth: 0.998
S. cerevisiae deletion strains, locus YNR052C, strain pop2, active compounds read low
  normalized growth: 1
S. cerevisiae deletion strains, locus YOL012C, strain htz1
  normalized growth: 1.19
S. cerevisiae deletion strains, locus YOL147C, strain pex11, active compounds read low
  normalized growth: 0.982
S. cerevisiae deletion strains, locus YOR001W, strain rrp6, active compounds read low
  normalized growth: 0.989
S. cerevisiae deletion strains, locus YOR061W, strain CKA2, active compounds read low
  normalized growth: 0.966
S. cerevisiae deletion strains, locus YOR069W, strain VPS5, active compounds read low
  normalized growth: 0.989
S. cerevisiae deletion strains, locus YOR070C, strain gyp1, active compounds read low
  normalized growth: 0.975
S. cerevisiae deletion strains, locus YOR080W, strain dia2, active compounds read low
  normalized growth: 0.993
S. cerevisiae deletion strains, locus YOR083W, strain WHI5, active compounds read low
  normalized growth: 0.964
S. cerevisiae deletion strains, locus YOR106W, strain vam3, active compounds read low
  normalized growth: 0.997
S. cerevisiae deletion strains, locus YOR136W, strain idh2, active compounds read low
  normalized growth: 0.968
S. cerevisiae deletion strains, locus YOR144C, strain elg1, active compounds read low
  normalized growth: 0.985
S. cerevisiae deletion strains, locus YOR184W, strain ser1, active compounds read low
  normalized growth: 0.933
S. cerevisiae deletion strains, locus YOR231W, strain MKK1, active compounds read low
  normalized growth: 0.911
S. cerevisiae deletion strains, locus YOR265W, strain rbl2, active compounds read low
  normalized growth: 0.978
S. cerevisiae deletion strains, locus YOR270C, strain vph1, active compounds read low
  normalized growth: 0.959
S. cerevisiae deletion strains, locus YOR290C, strain snf2, active compounds read low
  normalized growth: 0.997
S. cerevisiae deletion strains, locus YOR316C, strain cot1, active compounds read low
  normalized growth: 0.989
S. cerevisiae deletion strains, locus YPL051W, strain arl3, active compounds read low
  normalized growth: 0.946
S. cerevisiae deletion strains, locus YPL078C, strain atp4, active compounds read low
  normalized growth: 0.957
S. cerevisiae deletion strains, locus YPL106C, strain sse1, active compounds read low
  normalized growth: 1
S. cerevisiae deletion strains, locus YPL240C, strain hsp82, active compounds read low
  normalized growth: 0.987
S. cerevisiae deletion strains, locus YPL256C, strain CLN2, active compounds read low
  normalized growth: 0.915
S. cerevisiae deletion strains, locus YPR119W, strain clb2, active compounds read low
  normalized growth: 0.985
S. cerevisiae deletion strains, locus YPR141C, strain kar3, active compounds read low
  normalized growth: 0.97
S. cerevisiae deletion strains, locus YPR163C, strain tif3, active compounds read low
  normalized growth: 0.99
S. cerevisiae deletion strains, locus YPR167C, strain met16, active compounds read low
  normalized growth: 0.987
S. cerevisiae deletion strains, strain wtn01, active compounds read low
  normalized growth: 0.964
S. cerevisiae strains, strain wild type, active compounds read low
  normalized growth: 0.969
